The full list was thinned out, with hits kept by preference.
Pf Dd2 inh = blocks in vitro growth of P. falciparum Dd2; AID 1347417; P. falciparum Dd2 growth, SYBR Green, 72 h; Potency, µM (doses to about 28.9 µM), most hits filed as inhibitors; actives 4.3% (n = 120,000); active means well fitted inhibition curve with a large enough effect; further: nearly all actives have a fitted effect of over 65% in size
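Infected erythrocytes (Dd2, 0.3% parasitemia, 2.5% hematocrit final) are added to compound in RPMI-1640/Albumax II medium, grown 72 h at 37C in low oxygen, then lysed with saponin/Triton-X containing SYBR Green and read by fluorescence.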
Numbers stand for hits; [ ] = another dose, or the depositor's remark.

O=C(Nc1ccc(Cl)c(C(F)(F)F)c1)c1ccc2c(c1)CCN2S(=O)(=O)c1ccccc1 was read as Pf Dd2 inh 8.9µM.
For CCc1ccccc1NC(=O)N1CCC2(CC1)SCC(=O)N2Cc1ccco1 the results were Pf Dd2 inh inactive.
CCOC(=O)c1c(C)oc2nc(C)nc(N3CCN(c4cccc(C(F)(F)F)c4)CC3)c12 was read as Pf Dd2 inh 10µM.
Cc1noc(C)c1-c1cc(-c2ccccc2C(F)(F)F)cn2cncc12 was read as Pf Dd2 inh 6.31µM.
For CN(C)[C@@H]1CN(Cc2ccc(C#N)cc2)C[C@H]1CO the results were Pf Dd2 inh inactive.
CC(C)c1ccc(CC(=O)N2CCCc3ncc(C(=O)Nc4cccc(C(F)(F)F)c4)cc32)cc1 was read as Pf Dd2 inh inactive.
COc1ccc(C(=O)NCC2Cn3cccc3C(=O)N2CC(C)C)cn1 (stereo not drawn) was read as Pf Dd2 inh inactive.
`COCCN1CC(CNc2nc(CCN)nc3sc(C)c(C)c23)CC1=O` (stereo not drawn) gave Pf Dd2 inh inactive.
Screening Cc1nc(-c2ccc(OC3CCN(C(=O)NC4CCCCC4)C3)cc2)no1 (stereo not drawn) returned Pf Dd2 inh inactive[5.79 µM].
Screening CN1C(=O)CC(C(=O)O)C12CCN(Cc1ccc(CCC(C)(C)O)cc1)CC2 (stereo not drawn) returned Pf Dd2 inh inactive.
Cc1ccc(-c2noc(-c3ccccc3NC(=O)C3CC(=O)N(c4ccc(C)cc4)C3)n2)cc1 (stereo not drawn) was read as Pf Dd2 inh 1.4µM.
`Cc1oc(C(O)c2ccccc2)nc1C(=O)Nc1ccc(C(=O)Nc2ccccc2)cc1` (stereo not drawn) gave Pf Dd2 inh inactive.
For CC1CCN(S(=O)(=O)c2ccc3c(c2)oc(=O)n3CC(=O)NC(C)c2ccccc2)CC1 (stereo not drawn) the results were Pf Dd2 inh 11µM.
CC(C)NC(=O)N1CCC[C@@H](O)[C@H](NC(=O)c2ccc(OCCN3CCCC3)cc2)C1 was read as Pf Dd2 inh inactive.
For CN(Cc1ccccc1CN1CCCC1)C(=O)C1CC2(CCNCC2)CN1C (stereo not drawn) the results were Pf Dd2 inh inactive.
Cn1cc(-c2cc(-c3ccncc3)c3cncn3c2)cn1 was read as Pf Dd2 inh inactive.
Screening O=C(NC[C@H]1O[C@@H](CO)[C@@H](O)[C@H]1N1CCN(c2ccccn2)CC1)c1ccco1 returned Pf Dd2 inh inactive.
For CCc1noc([C@@H]2CC(F)(F)CN2C(=O)c2ccco2)n1 the results were Pf Dd2 inh inactive.
`Cc1ccsc1C(=O)N1CCC(c2nc(C3CCOCC3)no2)C1` (stereo not drawn) gave Pf Dd2 inh inactive.
`COc1cccc(CNc2ncnc3c2CN(C2CCCNCC2)C(=O)CN3C)c1` (stereo not drawn) gave Pf Dd2 inh inactive.
For CSc1nc(Nc2cccc(C)c2)c(C#N)c(-c2ccccc2)n1 the results were Pf Dd2 inh inactive.
CN1CCC(CNc2nccc(C3(c4ccccc4Cl)CCNCC3)n2)C1 (stereo not drawn) was read as Pf Dd2 inh inactive.
CNC(=O)CCC[C@@H]1[C@H]2CCCN3CCC[C@@H](CN1C(=O)CCOC)[C@@H]23 was read as Pf Dd2 inh inactive.
`COCC(=O)NC[C@H]1CCN(Cc2cccc(C#N)c2)C[C@H]1N(C)C` gave Pf Dd2 inh inactive.
For Cc1ccc(CSC2=Nc3ccccc3C3=NC(CCC(=O)NCCc4ccccc4)C(=O)N23)cc1 (stereo not drawn) the results were Pf Dd2 inh 10µM.
Screening O=C(c1ccccn1)N1CCC(N2CCCOC2=O)CC1 returned Pf Dd2 inh inactive.
For COc1ccc(Cl)cc1NC(=O)CSc1nc2c([nH]c3ccccc32)c(=O)n1-c1ccccc1 the results were Pf Dd2 inh 4.47µM.
For CCCC(=O)N1CCC2(CC1)C(=O)N(C)c1ccccc12 the results were Pf Dd2 inh inactive.
Cc1cc(C)cc(NS(=O)(=O)c2ccc3[nH]cc(C(=O)NCCc4ccccc4)c(=O)c3c2)c1 was read as Pf Dd2 inh inactive.
For COc1ccccc1Nc1ncc2c(n1)CCN(Cc1cc(F)cc(F)c1)C2 the results were Pf Dd2 inh inactive.
Screening COc1ccc(NC(=O)CSC2=Nc3ccccc3C3=NC(CCC(=O)NC4CCCCC4)C(=O)N23)cc1 (stereo not drawn) returned Pf Dd2 inh inactive.
`O=C(c1ccc(Cl)cc1)N1CCC(n2c(=O)[nH]c3ccccc32)CC1` gave Pf Dd2 inh inactive.
COc1cccc(CCC(=O)N2CCC(c3n[nH]c(=O)n3Cc3ccc(F)cc3)CC2)c1 was read as Pf Dd2 inh inactive.
Screening c1cncc(COc2cc3c(cn2)NCCN(CC2CCCCC2)C3)c1 returned Pf Dd2 inh inactive.
Screening O=C(CC(c1ccccc1)c1ccccc1F)NCc1cccnc1 (stereo not drawn) returned Pf Dd2 inh inactive.
Screening CCC1(O)CCC12CCN(C(=O)c1ccco1)CC2 (stereo not drawn) returned Pf Dd2 inh inactive.
Screening COc1cccc(-c2cnc([C@@H]3COCCN3Cc3ccccc3)[nH]2)c1 returned Pf Dd2 inh 11.2µM.
